Our source for the growth values is PubChem BioAssay (NCI).

Compounds without any hit were thinned out: in the full panel of roughly 83,000, 20% have a hit.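 Values shown are percent growth following 48 h exposure of cells in 96-well plates to a single concentration of compound; below 10 was considered active.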 Active and inactive are the calls of the source.

The test system of the experiment is NCI-H460 lung. Briefly: NCI-60 one-dose screen, 48 h (100 = growth as untreated, 0 = no growth, -100 = all killed). To be noted: 10 µM unless noted. The procedure: Growth inhibition of the NCI-H460 human Non-Small Cell Lung tumor cell line is measured as a screen for anti-cancer activity. Cells are grown in 96 well plates and exposed to the test compound for 48 hours. Compounds are tested at a single concentration, which is 10^-5 M for most compounds. The reported endpoint is percent growth (GI% or GIPRCNT), where numbers from 0 - 100% represent growth inhibition, and numbers from -100% - 0 represent cell death. For example, a value of 40 represents 60% growth inhibition. A value of 0 means no net growth occurred over the course of the experiment. A value of -40 indicates 40% of cells at the beginning of the experiment died by the end of the experiment. A value of -100 means all cells are dead at the end of the experiment.
NCI-60 Human Tumor Cell Lines Screen was performed using the standard one-dose NCI protocol, which is described in more detail at https://dtp.cancer.gov/discovery_development/nci-60/default.htm.
Compounds with GIPRCNT values below 10 were considered active. Activity score was based on GIPRCNT using the following formula: […]
Score is 0 for GIPRCNT values of 100 or above, 50 for GIPRCNT values of 0, and 100 for GIPRCNT values of -100.
Regarding `C/C(=C\CCc1ccoc1)CC/C=C(\C)CCCN1CCSCC1`, the growth is 10.1% (inactive).

For the compound `CC(=O)c1nn(-c2ccccc2)c(=Nc2ccccc2)cc1C`, the growth was 101% (inactive).

For the compound `COc1cnc2c(c1)C(=O)c1c-2n(CCCN2CCCC2)c(=O)c2cc(F)ccc12`, the growth was -47.9% (active).

For `N#CC(C#N)C(C#N)C#N`, the growth was 105% (inactive).

With `O=C(Nc1cccc(Cl)c1)Nc1cccc(Cl)c1`, the growth was 52% (inactive).

As for `N#Cc1c(-c2ccc(F)cc2)n2c(nc1=O)SC(=O)C2=O`, the growth is 101% (inactive).

For `O=C(NCCCl)NCCN1c2nc3ccccc3cc2Sc2cc3ccccc3nc21`, the growth is 26% (inactive).

As to `CCOC(=O)C1C(=O)NC(C(=O)OCC)(C(=O)OCC)C1CC` (stereo not given), the growth was 117% (inactive).

In the case of `O=c1sc2ncnc3ncn1c32`, the growth is 85.7% (inactive).

With `N#Cc1c(-c2ccccc2)cc(-c2ccccc2)n(CCC(=O)O)c1=O`, the growth is 45.3% (inactive).

As for `CC1(C)CC2(C)CC(=O)C1C(C(=O)O)C2C(=O)O` (stereo not given), the growth was 112% (inactive).

Take `CCCCCCCCCCCCCCCCNC(=O)Nc1ccc2ccccc2c1`: the growth was 99.2% (inactive).

As to `CC(C)CNc1nc(N=[N+]=[N-])nc(NCC(C)C)n1`, the growth is 68.8% [100 µM] (inactive).

As for `COc1ccc2nc(-c3ccc(Cl)cc3)cc(-c3nnc(SCC(=O)Nc4ccc(C(C)=O)cc4)n3-c3ccccc3)c2c1`, the growth is 102% (inactive).

Consider `Cc1sc2nc3c4ccccc4c(NCCCN(C)C)nn3c(=O)c2c1C`, for which the growth is 23.6% (inactive).

Take `Cc1ccc(C(NC(=O)c2ccccc2)c2ccc3cccnc3c2O)cc1` (stereo not given): the growth is 4.02% (active).

As for `COc1ccc2c(c1)sc1nc(-c3ccc(Br)cc3)cn12`, the growth is 117% (inactive).

Consider `Clc1ccc2[nH]cc(-c3cncn3CCc3ccccc3)c2c1`, for which the growth is 68.5% (inactive).

Regarding `CC[C@@H](C)/C=C(C)/C=C/C(O)=C1\C(=O)N[C@@H](Cc2ccc(OC(=O)[C@@](OC)(c3ccccc3)C(F)(F)F)cc2)C1=O`, the growth is 79.8% (inactive).

`O=C(Nc1nn2c(-c3cc(C(F)(F)F)cc(C(F)(F)F)c3)nnc2s1)C1CCCC1`: the growth is 3.63% (active).

Turning to `O=C1C2C(C(=O)N1CC[Se][Se]CCN1C(=O)C3C(C1=O)[C@H]1C=C[C@@H]3C1)[C@H]1C=C[C@@H]2C1` (stereo not given in full), the growth is -14.9% (active).

For the compound `CC(NC(=O)Oc1cccc2ccccc12)c1ccccc1` (stereo not given), the growth was 105% (inactive).

Take `O=C(O)CCNS(=O)(=O)c1ccc(-c2ccccc2)cc1`: the growth was 114% (inactive).

Take `CCOC(CNCc1cc(C)c2[nH]c3ccccc3c2c1C)OCC`: the growth is 89.1% (inactive).

`CCCCCCCCCCOC(C)=O`: the growth is 110% (inactive).

Take `Cc1sc2nc(N3CCCCC3)[nH]c(=O)c2c1C`: the growth is 101% (inactive).

Consider `COc1cc(-c2nc3sc4c(c3c(=O)[nH]2)CCCCCC4)cc(OC)c1OC`, for which the growth was 8.85% (active).

For `NC(=NCCCCCCN=C(N)/N=C(\N)Nc1ccc(Cl)cc1)/N=C(\N)Nc1ccc(Cl)cc1`, the growth was -1.1% (active).

Consider `O=[N+]([O-])c1ccc(NS(=O)(=O)c2ccc(Cl)c(Cl)c2)cc1`, for which the growth was 77.7% (inactive).

Consider `COC(=O)N/N=C/c1coc2ccc(Cl)cc2c1=O`, for which the growth is 102% (inactive).

For `COC(=O)C1=CCC(n2cnc3c(N)ncnc32)O1` (stereo not given), the growth is 121% (inactive).

Consider `CC(=O)Nc1c(Cl)cc2c(c1Cl)Cc1ccccc1-2`, for which the growth is 104% (inactive).

As for `COc1ccc(CNC(=O)c2c(C)n([O-])c3cc(F)c(F)cc3[n+]2=O)cc1`, the growth is 97.2% (inactive).

With `COc1cc(/C=C/C(=O)c2c(C)n([O-])c3ccccc3[n+]2=O)cc(OC)c1OC`, the growth is 20.6% (inactive).

As to `FC(F)(F)c1cc(-c2nnc3n2N=C(N2CCCC2)CS3)cc(C(F)(F)F)c1`, the growth is 58.1% (inactive).

In the case of `O=c1[nH]c(N2CCC(Cc3ccccc3)CC2)nc2sc3c(c12)CCCC3`, the growth is 102% (inactive).

Take `BrC1CC(Br)c2c1c1c(c3c2C(Br)CC3Br)C(Br)CC1Br` (stereo not given): the growth is 93.4% (inactive).

Take `c1ccc(CN=C(NCc2ccccc2)NCc2ccccc2)cc1`: the growth is 73.4% (inactive).

On to `CC[n+]1c(/C=C/c2ccc(N3CCCC3)cc2)cccc1/C=C/c1ccc(N2CCCC2)cc1`, for which the growth was -84.3% (active).

`Nc1ccc2c(c1)Cc1cc(Cl)c(Cl)cc1-2`: the growth is 52.6% (inactive).
